# Measurements as given in PubChem BioAssay.
# The source made the active and inactive calls. Cut-off read from the data, not from the text of the source, unless noted: active = nuclear beta-catenin stimulation mostly above about 4.2% (no sharp cut-off); inactive = mostly below about 10%.
# Columns and labels:
# [1] = Wnt pathway potentiators raising nuclear beta-catenin – imaging, WNT3A-conditioned medium, mouse C2C12, NPC library, primary screen (AID 1117326); details: stronger effect = higher value; note: reference of the scale not given here
# [2] = stimulators of insulin release from INS-1E, primary screen, cell-based, 5 mM glucose, NPC library (AID 1117329;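 active = compound raises insulin release from rat beta cells at 5 mM glucose, no numeric limit stated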; note: reference of the scale not given here); details: rat INS-1E insulin secretion, at 10 µM, stronger effect = higher value
# [3] = growth inhibition of GSK3B-pretreated HCT116 cells – cell-based, CellTiter-Glo, 0.2 to 20 µM (AID 1117336;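 active = compounds lowering colon cancer cell viability after pretreatment blocking the GSK3B kinase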); details: HCT116 viability after GSK3B inhibitor, at 20 µM, stronger effect = higher value
# [4] = inhibition of endothelial tube formation, primary screen, imaging, VEGF stimulated, CD31 staining, tube area, NPC library (AID 1117340;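 active = compound that reduces growth-factor-driven endothelial tube area in a mixed cell culture, no cutoff stated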); details: VEGF-stimulated ADSC/ECFC co-culture, at 10 µM, stronger effect = higher value
# [5] = GLP1 release stimulators, primary, NCI-H716, NPC library (AID 1117341;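 active = compound raises GLP1 secretion from the human gut endocrine cells, with no numeric limit stated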; note: reference of the scale not given here); details: NCI-H716 cells, at 10 µM, stronger effect = higher value
# [6] = HCT116 colon cancer cell growth inhibition, primary screen, CellTiter-Glo luminescence, NPC library (AID 1117342;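 active = compounds that lower survival of HCT116 colon cancer cells in the luminescence readout, no numeric limit stated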); details: at 20 µM (top of the series)
# [7] = reduced SW480 viability measured with CellTiter-Glo, NPC library, primary (AID 1117343;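 active = compounds that lower viability of the colon cancer cells in the luminescence readout, with no numeric limit stated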); details: CellTiter-Glo luminescence; at 20 µM (top of the series)
# [8] = NPC library primary testing for decreased DLD-1 cell viability via CellTiter-Glo (AID 1117346;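 active = compounds that lower survival of DLD-1 colon cancer cells in the luminescence readout, no cutoff given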); details: DLD-1 viability, CellTiter-Glo luminescence; at 20 µM (top of the series)
SMILES,nuclear beta-catenin stimulation ([1]; at 10 µM),"nuclear beta-catenin stimulation ([1]; stimulation, at 2 µM)",insulin secretion stimulation [2],viability decrease [3],tube area decrease [4],GLP1 secretion stimulation [5],inhibition of viability [6],viability decrease (inhibition) [7],viability decrease (inhibition) [8]
CCC(C(=O)OCCN1CCOC(c2ccccc2)C1C)c1ccccc1 (centres undefined),1% (inactive),1.6%,1.7% (inactive),-40.8% (inactive),3.7% (inactive),5.9% (inactive),15.8% (inactive),-0.4% (inactive),22.2% (inactive)
CC(=O)CC/C=C(\C)CC/C=C(\C)CC/C=C(\C)CCC=C(C)C,2.6% (inactive),1.2%,-2.1% (inactive),-2.15% (inactive),19.6% (inactive),-1.7% (inactive),-35.4% (inactive),34.2% (active),0.15% (inactive)
NC(=O)C[C@H](N)C(=O)O,3% (inactive),1.1%,-1.3% (inactive),-1% (inactive),-19.4% (inactive),2.4% (inactive),0.3% (inactive),0.2% (inactive),5.4% (inactive)
c1ccc(-n2cnnn2)cc1,0.3% (inactive),0.9%,1.9% (inactive),-7.2% (inactive),23.2% (inactive),-5% (inactive),1.7% (inactive),10.4% (inactive),1.4% (inactive)
CC(=O)O[C@H]1C[C@@H]2CC[C@H]3[C@H]4C[C@H]([N+]5(C)CCCCC5)[C@@H](OC(C)=O)[C@@]4(C)CC[C@@H]3[C@@]2(C)C[C@H]1[N+]1(C)CCCCC1,0.7% (inactive),0.2%,-1.1% (inactive),-2.7% (inactive),9.9% (inactive),-1.6% (inactive),-3.6% (inactive),-1.7% (active),-2.8% (inactive)
NC[C@H]1O[C@H](O[C@H]2[C@@H](O)[C@@H](O[C@H]3O[C@H](CO)[C@@H](O)[C@H](N)[C@@H]3O)[C@H](N)C[C@@H]2N)[C@H](N)C[C@H]1O,0.2% (inactive),1.4%,-1.2% (inactive),-19.7% (inactive),-1.5% (inactive),-0.3% (inactive),-0.2% (inactive),39.1% (inactive),-15.9% (inactive)
CCCCCCCCCCCCCCCCCC(=O)OCC(O)CO (centres undefined),-0.4% (inactive),1.7%,2.1% (inactive),1% (inactive),-4.1% (inactive),-0.3% (inactive),2.77% (inactive),-13.8% (inactive),-7.2% (inactive)
O=C(COCCOCCOCC(=O)Nc1c(I)cc(I)c(C(=O)O)c1I)Nc1c(I)cc(I)c(C(=O)O)c1I,0.1% (inactive),-1.8%,2.45% (inactive),-23.9% (inactive),-2.4% (inactive),-3.2% (inactive),-13.4% (inactive),-37.4% (inactive),-13.3% (inactive)
CCCCCCCCCCCCCCCCCCCCCC(=O)Nc1ccn([C@@H]2O[C@H](CO)[C@@H](O)[C@H]2O)c(=O)n1,4.1% (inactive),-0.9%,3.05% (inactive),48.1% (inactive),51.7% (active),-1.6% (inactive),39.5% (inactive),40.5% (inactive),15% (inactive)
NC(=O)NNc1ccccc1,3.2% (inactive),0.7%,-1.9% (inactive),-9.75% (inactive),16% (inactive),1.4% (inactive),-3% (inactive),30.5% (inactive),7.45% (inactive)
CCCCN(CCCC)C(C(N)=O)c1ccc(OC)cc1 (centres undefined),0% (inactive),-1.4%,36.4% (active),-5.1% (inactive),6.6% (inactive),2.1% (inactive),30.2% (inactive),10.2% (inactive),2.6% (inactive)
CCNC(=O)NCc1cccc(Cl)c1,-1.7% (inactive),-0.5%,2.2% (inactive),-2% (inactive),13.7% (inactive),-2.9% (inactive),1.1% (inactive),1.2% (inactive),-6.8% (inactive)
CNC(=O)c1cnn(-c2nc(N)c3ncn([C@@H]4O[C@H](CO)[C@@H](O)[C@H]4O)c3n2)c1,2.6% (inactive),4.8%,-0.3% (inactive),3.8% (inactive),20.4% (inactive),4.6% (inactive),1% (inactive),6.8% (inactive),-13.2% (inactive)
C[C@@H](O)[C@H](N)C(=O)O,0.7% (inactive),0.7%,-1.9% (inactive),-7.25% (inactive),-11.2% (inactive),1.6% (inactive),-31.1% (inactive),13.3% (inactive),12.6% (inactive)
COc1cc(O)cc(O)c1,1.6% (inactive),-0.2%,4.5% (inactive),-4.6% (inactive),10.6% (inactive),-9.8% (inactive),7.93% (inactive),4% (inactive),-9.1% (inactive)
CC(=O)N1CCN(c2ccc(O)cc2)CC1,1.7% (inactive),-1.5%,-0.1% (inactive),73.5% (active),-25.3% (inactive),3.8% (inactive),38.5% (inactive),101% (active),34.4% (inactive)
